{
  "source": "PubChem BioAssay (Tox21)",
  "note": "Inconclusive results are not listed. A number with no mark means an inactive call. Activity calls are given as the source filed them. Calls follow the shape of the dose curve; as a rule, active = well fitted cell-killing curve with a large enough effect in the repeat runs; inconclusive = weak or mixed curves; inactive = no such curve, though single readings can be large or run the other way. % is scaled to controls: 0 for no effect and ±100 for the full control effect; potency is read from the fitted curve at half-maximal effect.",
  "data": [
    {"assay": "qHTS assay for identifying genotoxic compounds that show differential cytotoxicity against isogenic chicken DT40 cell lines with known DNA damage response pathways - Rad54/Ku70 mutant cell line (AID 743015); also: nearly all actives have a fitted effect of over 60% in size", "details": "DT40 Rad54/Ku70 mutant viability, CellTiter-Glo, 40 h; series mostly up to 66.8 µM; activity change, negative = cytotoxicity: at the top concentration", "source_text": "National Center for Advancing Translational Sciences [NCATS]\nNIH Chemical Genomics Center [NCGC]\nU.S. Environmental Protection Agency [EPA]\nNational Institutes of Environmental Health Sciences [NIEHS]\nNational Toxicology Program [NTP]\nU.S. Food and Drug Administration [FDA]\nDNA repair pathways play a critical role in cellular homeostasis by repairing DNA damage induced by endogenous processes and xenobiotics. Isogenic chicken DT40 cell lines deficient in different DNA repair pathways can be used to identify genotoxic compounds and aid in characterizing the nature of the DNA damage induced. Two DNA repair-deficient cell lines with disrupted genes, Rad54/Ku70 or Rev3, were used to screen the Tox21 10K compound library. Possible genotoxicity was based on the presence of a significant increase in cytotoxicity in one or more of the DNA repair-deficient cell lines compared to that observed in the parental DNA repair-proficient cell line. CellTiter Glo viability assay (Promega, Madison, WI) was used to measure cell viability in these cells after compound treatment. This assay includes the data from the Rad54/Ku70 mutant cell line.\nTox21 Assay Protocol Summary:\n300 DT40 mutant cells in 5 uL/well were dispensed into white, solid-bottom 1536-well plates using a Multidrop Combi (ThermoFisher Scientific, Waltham, MA) dispenser. After the assay plates were incubated at 37 C/5% CO2 for approximately 0.5 hour, 23 nL of compounds dissolved in DMSO, positive controls or DMSO only was transferred into the assay plate by a pintool work station (Kalypsys, San Diego, CA). The assay plates were incubated at 37 C/5% CO2 for 40 hours. After 5 uL per well of CellTiter-Glo reagent was added into each well of the assay plates, the plates were incubated for 30 min at room temperature and the luminescence intensity of the plates was measured using a ViewLux (PerkinElmer, Shelton, CT) plate reader.", "values": [
      {"smiles": "N#Cc1c(Cl)cccc1Cl", "activity change, negative = cytotoxicity": "-0.679%"},
      {"smiles": "CC1CN1P(=O)(N1CC1C)N1CC1C", "note": "(stereo not given)", "activity change, negative = cytotoxicity": "-14%"},
      {"smiles": "COC(=O)COc1ccc(Cl)cc1Cl", "activity change, negative = cytotoxicity": "-19.1%"},
      {"smiles": "O=[N+]([O-])c1cccc2c([N+](=O)[O-])cccc12", "activity change, negative = cytotoxicity": "4.56% [at 95.1 µM]"},
      {"smiles": "O=[N+]([O-])c1cccc(O)c1", "activity change, negative = cytotoxicity": "2.14% [at 95.1 µM]"},
      {"smiles": "CC(=O)CCc1ccc2c(c1)OCO2", "activity change, negative = cytotoxicity": "-2.32%"},
      {"smiles": "CNC(=O)O/N=C(\\C)SC", "activity change, negative = cytotoxicity": "-0.964%"},
      {"smiles": "COc1cc(OC)nc(NC(=O)NS(=O)(=O)c2ncccc2C(=O)N(C)C)n1", "activity change, negative = cytotoxicity": "-2.11%"},
      {"smiles": "[Cl][Sn]([Cl])([Cl])[Cl]", "activity change, negative = cytotoxicity": "-0.753% [at 95.1 µM]"},
      {"smiles": "Cc1ncsc1CCCl", "activity change, negative = cytotoxicity": "10.4%"},
      {"smiles": "O=[N+]([O-])c1ccc(CBr)cc1", "activity change, negative = cytotoxicity": "1.77% [at 95.1 µM]"},
      {"smiles": "C(CCOCC1CO1)COCC1CO1", "note": "(stereo not given)", "Potency": "15.1 µM (active)"},
      {"smiles": "CCCSP(=O)(OCC)Oc1ccc(Br)cc1Cl", "note": "(stereo not given)", "Potency": "29.7 µM (active)"},
      {"smiles": "Oc1c(Cl)cccc1Cl", "activity change, negative = cytotoxicity": "7.37%"},
      {"smiles": "CCS(=O)(=O)C(C)(C)S(=O)(=O)CC", "activity change, negative = cytotoxicity": "10.5%"},
      {"smiles": "CSc1ccc(C(=O)C(C)(C)N2CCOCC2)cc1", "Potency": "48.6 µM (active)"},
      {"smiles": "Cc1nc(N)nc(N)n1", "activity change, negative = cytotoxicity": "0.733% [at 95.1 µM]"},
      {"smiles": "CC(C=O)Cc1ccc2c(c1)OCO2", "note": "(stereo not given)", "activity change, negative = cytotoxicity": "-0.0907%"},
      {"smiles": "CCOP(=S)(OCC)SCSP(=S)(OCC)OCC", "Potency": "61.1 µM (active)"},
      {"smiles": "O=C(NCO)NCO", "activity change, negative = cytotoxicity": "5.76% [at 95.1 µM]"},
      {"smiles": "COc1cccc2c1cc([N+](=O)[O-])c1c(C(=O)O)cc3c(c12)OCO3", "Potency": "0.193 µM (active)"},
      {"smiles": "COc1cccc(C(=O)NN(C(=O)c2cc(C)cc(C)c2)C(C)(C)C)c1C", "Potency": "61.1 µM (active)"},
      {"smiles": "CNC(=O)Oc1cccc(C(C)C)c1", "activity change, negative = cytotoxicity": "-13.4%"},
      {"smiles": "CC1(C)C(=O)NC(=O)NC1=O", "activity change, negative = cytotoxicity": "-20.8%"},
      {"smiles": "ClC(Br)Br", "activity change, negative = cytotoxicity": "-1.25%"},
      {"smiles": "CCCCC(=O)Cl", "activity change, negative = cytotoxicity": "-17.7% [at 95.1 µM]"},
      {"smiles": "CC(C)(C)NCC(O)c1cc(Cl)c(N)c(Cl)c1", "note": "(stereo not given)", "activity change, negative = cytotoxicity": "9.37%"},
      {"smiles": "O=C(Nc1ccccc1)N(Cc1ccc(Cl)cc1)C1CCCC1", "Potency": "1.54 µM (active)"},
      {"smiles": "ClC(Cl)(Cl)C(Cl)(Cl)Cl", "activity change, negative = cytotoxicity": "3.51% [at 95.1 µM]"},
      {"smiles": "O=C(CCCN1CCC(n2c(=O)[nH]c3ccccc32)CC1)c1ccc(F)cc1", "Potency": "10.1 µM (active)"},
      {"smiles": "COC(=O)C1=CCCN(C)C1", "activity change, negative = cytotoxicity": "4.2%"},
      {"smiles": "CS(=O)(=O)c1cc(C(F)(F)F)ccc1C(=O)c1cnoc1C1CC1", "activity change, negative = cytotoxicity": "-11.8%"},
      {"smiles": "CC1=NNC(=O)N(/N=C/c2cccnc2)C1", "activity change, negative = cytotoxicity": "1.51%"},
      {"smiles": "Cc1ncc(CNC(=O)N(CCCl)N=O)c(N)n1", "activity change, negative = cytotoxicity": "5.19%"},
      {"smiles": "CCCSC(=O)N(CCC)CCC", "activity change, negative = cytotoxicity": "1.34%"},
      {"smiles": "[As]#[In]", "activity change, negative = cytotoxicity": "7.46%"},
      {"smiles": "O=c1oc2ccccc2c(O)c1C1CCCc2ccccc21", "note": "(stereo not given)", "activity change, negative = cytotoxicity": "-19.5%"},
      {"smiles": "CCC/C(=N\\OCC)C1=C(O)CC(CC(C)SCC)CC1=O", "note": "(stereo not given)", "Potency": "61.5 µM (active)"},
      {"smiles": "CCN(CC)C(C)C(=O)c1ccccc1", "note": "(stereo not given)", "activity change, negative = cytotoxicity": "-1.2%"},
      {"smiles": "CCN(CC)c1nc(C)cc(OP(=S)(OC)OC)n1", "Potency": "48.6 µM (active)"}
    ]}
  ]
}
